# The supplement of paper PMC6279402
# Counter-ions that a name gives are not always drawn. ± gives the standard deviation of the averaged measurements.
# Tested on: A549
# Experiment: relative viability (normalised to negative control = 1, bortezomib = 0) (fraction); higher = less cytotoxic
# Settings: inflammatory serum-free RHB-A with cytokines + LPS, 5 d + 24 h CellTiter-Blue
# [1] = compound 30 nM, GSK126 pretreatment: 5 uM GSK126
# [2] = compound 30 nM, GSK126 pretreatment: none (vehicle)
# [3] = compound 300 nM, GSK126 pretreatment: 5 uM GSK126
# [4] = compound 300 nM, GSK126 pretreatment: none (vehicle)
SMILES,relative viability [1],relative viability [2],relative viability [3],relative viability [4]
CCCS(=O)(=O)Nc1ccc(F)c(C(=O)c2c[nH]c3ncc(-c4ccc(Cl)cc4)cc23)c1F [vemurafenib],0.86 ± 0.082,0.848 ± 0.071,1 ± 0.051,1.02 ± 0.061
COc1ccc(-c2cc3c(C)nc(N)nc3n(C3CCC(OCCO)CC3)c2=O)cn1 (stereo not given),0.617 ± 0.071,0.634 ± 0.063,0.0912 ± 0.017,0.087 ± 0.014
Cc1csc(-c2nnc(Nc3ccc(Oc4ncccc4-c4ccnc(N)n4)cc3)c3ccccc23)c1,0.692 ± 0.11,0.593 ± 0.11,0.512 ± 0.076,0.441 ± 0.061
Nc1nc(Cl)nc2c1ncn2[C@H]1C[C@H](O)[C@@H](CO)O1 [Cladribine],0.723 ± 0.12,0.729 ± 0.099,0.386 ± 0.1,0.305 ± 0.075
NC(N)=NC(N)=NCCc1ccccc1 [Phenformin hydrochloride],0.897 ± 0.13,0.864 ± 0.068,0.955 ± 0.058,0.966 ± 0.13
CS(=O)(=O)c1ccc(C(=O)Nc2ccc(Cl)c(-c3ccccn3)c2)c(Cl)c1 [Vismodegib],0.993 ± 0.058,0.952 ± 0.12,1.05 ± 0.14,1.03 ± 0.074
S=C(NCc1ccc2c(c1)OCO2)N1CCN(c2ncnc3c2oc2ccccc23)CC1 [Amuvatinib (MP-470); MP-470],0.861 ± 0.067,0.848 ± 0.057,0.917 ± 0.15,1.07 ± 0.072
Nc1nc2[nH]cnc2c(=S)[nH]1 [Thioguanine],0.978 ± 0.039,0.929 ± 0.043,0.917 ± 0.045,1 ± 0.073
CC(=O)Nc1nc(C)c(-c2ccc(Cl)c(S(=O)(=O)NCCO)c2)s1,0.61 ± 0.047,0.678 ± 0.015,0.487 ± 0.16,0.712 ± 0.052
N#CCNC(=O)c1ccc(-c2ccnc(Nc3ccc(N4CCOCC4)cc3)n2)cc1,0.933 ± 0.027,0.961 ± 0.042,1.22 ± 0.083,1.4 ± 0.038
O=C(O)C(=O)O.[NH-][C@@H]1CCCC[C@H]1[NH-].[Pt+2] [Oxaliplatin],0.792 ± 0.077,0.782 ± 0.1,0.79 ± 0.088,0.796 ± 0.037
Cc1ccc([N+](=O)[O-])cc1S(=O)(=O)N(C)/N=C/c1cnc2ccc(Br)cn12 [PIK-75 Hydrochloride],0.0451 ± 0.0082,0.101 ± 0.062,-0.00172 ± 0.0047,-0.00104 ± 0.0047
O=C(Cc1ccc(-c2ccc(OCCN3CCOCC3)cc2)cn1)NCc1ccccc1,0.319 ± 0.065,0.211 ± 0.026,0.388 ± 0.049,0.248 ± 0.05
O=C1NC(=O)/C(=C/c2ccc(-c3ccc(F)cc3O)o2)S1,0.977 ± 0.15,0.857 ± 0.062,0.744 ± 0.082,0.839 ± 0.1
Cn1cc(-c2ccc3nnc(C(F)(F)c4ccc5ncccc5c4)n3n2)cn1,0.954 ± 0.11,0.904 ± 0.029,1.001 ± 0.009,0.947 ± 0.026
Cc1ccc(-c2cc(C(F)(F)F)nn2-c2ccc(S(N)(=O)=O)cc2)cc1 [Celecoxib],0.842 ± 0.065,0.787 ± 0.09,0.783 ± 0.13,0.908 ± 0.14
O=c1ncn2nc(Sc3ccc(F)cc3F)ccc2c1-c1c(Cl)cccc1Cl,0.831 ± 0.12,0.867 ± 0.11,1.12 ± 0.12,1.03 ± 0.16
c1ccc2c(-c3cnn4cc(-c5ccc(N6CCNCC6)cc5)cnc34)ccnc2c1,1.01 ± 0.16,0.961 ± 0.15,1.1 ± 0.067,1.13 ± 0.093
NC(=O)Nc1cc(-c2cccc(F)c2)sc1C(=O)N[C@H]1CCCNC1,0.407 ± 0.061,0.389 ± 0.034,0.253 ± 0.082,0.194 ± 0.021
N#CC1(c2ccc(NC(=O)c3cccnc3NCc3ccncc3)cc2)CCCC1 [Apatinib (YN968D1)],0.83 ± 0.072,0.853 ± 0.054,0.936 ± 0.085,0.9943 ± 0.005
O=c1[nH]c(=O)n([C@H]2C[C@H](O)[C@@H](CO)O2)cc1F [Floxuridine],0.895 ± 0.018,0.886 ± 0.058,0.903 ± 0.037,0.908 ± 0.05
CNC(=O)c1c(F)cccc1Nc1nc(Nc2cc3c(cc2OC)CCN3C(=O)CN(C)C)nc2[nH]ccc12,0.762 ± 0.059,0.792 ± 0.067,0.295 ± 0.019,0.431 ± 0.015
CN1CC[C@H](c2c(O)cc(O)c3c(=O)cc(-c4ccccc4Cl)oc23)[C@H](O)C1 [Flavopiridol (Alvocidib)],0.777 ± 0.11,0.771 ± 0.15,0.0118 ± 0.0013,0.0301 ± 0.0094
COc1cc([C@@H]2c3cc4c(cc3[C@@H](O[C@@H]3O[C@@H]5CO[C@@H](c6cccs6)O[C@H]5[C@H](O)[C@H]3O)[C@H]3COC(=O)[C@H]23)OCO4)cc(OC)c1O [Teniposide],0.861 ± 0.062,0.777 ± 0.076,0.685 ± 0.037,0.544 ± 0.072
CCOc1ccn(-c2ccc(F)cc2)c(=O)c1C(=O)Nc1ccc(Oc2ccnc(N)c2Cl)c(F)c1,0.905 ± 0.21,0.914 ± 0.17,0.977 ± 0.21,1.08 ± 0.16
CCCNC(=O)Nc1ccc(Oc2ncnc3cc(OC)c(OC)cc23)cc1Cl,0.713 ± 0.055,0.752 ± 0.01,0.775 ± 0.19,0.895 ± 0.087
N#Cc1ccc(C(c2ccc(C#N)cc2)n2cncn2)cc1 [Letrozole],0.756 ± 0.011,0.7993 ± 0.0055,0.832 ± 0.063,0.932 ± 0.037
CCCS(=O)(=O)Nc1ccc(F)c(C(=O)c2c[nH]c3ncc(Cl)cc23)c1F,0.771 ± 0.062,0.725 ± 0.028,0.851 ± 0.19,1.02 ± 0.074
O=C1NC(=O)/C(=C/c2ccc3c(c2)OC(F)(F)O3)S1,0.939 ± 0.15,0.969 ± 0.17,1.01 ± 0.14,0.968 ± 0.092
CNNCc1ccc(C(=O)NC(C)C)cc1 [Procarbazine hydrochloride; Procarbazine],0.962 ± 0.15,0.915 ± 0.14,0.997 ± 0.12,0.967 ± 0.06
